Assay results taken from PubChem BioAssay AID504332 (National Center for Advancing Translational Sciences (NCATS), 2011).
The campaign covered roughly 350,000 compounds. About 31,000 (8.9%) were called active. Roughly 15% stayed inconclusive and do not appear here. The call rests on the fitted dose curve; in most records, active means well fitted inhibition curve with a large enough effect; inconclusive means small, poorly fitted or top-dose-only effect; inactive means no such curve, though single readings can be large or run the other way. What follows is part of a selection rich in actives, with near analogues and random picks from the rest. Where a call stands in place of a potency, no number is given.

What follows are compounds tested against Histone-lysine N-methyltransferase EHMT2 (Homo sapiens) (UniProt Q96KQ7) (assay: qHTS Assay for Inhibitors of Histone Lysine Methyltransferase G9a). Conditions: G9a H3K9 monomethylation, AlphaScreen, 2 h; series mostly up to 59 µM.
Outline: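 Step 1: enzyme (final 20 nM) with compound, 15 min RT. Step 2: substrate peptide 500 nM and SAM 20 uM, 2 h RT. Step 3: anti-H3K9me1 antibody and AlphaScreen beads, 10 min, then plate read.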
Further: nearly all actives have a fitted effect of over 75% in size.
Potency means the concentration at half of the fitted maximal effect.

Chain of Histone-lysine N-methyltransferase EHMT2 (Homo sapiens) (Q96KQ7 913-1193 limits assumed): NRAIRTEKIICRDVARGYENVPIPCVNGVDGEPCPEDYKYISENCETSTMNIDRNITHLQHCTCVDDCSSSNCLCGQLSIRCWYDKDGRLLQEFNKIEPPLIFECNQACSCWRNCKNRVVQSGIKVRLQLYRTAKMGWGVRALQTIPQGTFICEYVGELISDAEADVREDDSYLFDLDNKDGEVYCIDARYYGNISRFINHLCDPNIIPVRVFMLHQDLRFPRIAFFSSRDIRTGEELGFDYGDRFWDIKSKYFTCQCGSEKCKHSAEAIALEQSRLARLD

Structure (SMILES) | Potency | activity, negative = inhibition
COc1ccccc1-c1ccnc2[nH]n(-c3ccccc3)c(=O)c12 | inactive | 
CCCNC(=O)C(CC)n1nc(CC)n2c(cc3oc(C)cc32)c1=O (configuration not stated) | inactive | 
COc1ccc(CNC(=O)CSc2n[nH]c(-c3ccc(F)cc3)n2)cc1 | inactive | 
O=C(COC(=O)Cn1cnc2ccccc2c1=O)NCc1ccccc1Cl | inactive | 
CCCCN(C)c1ccc([N+](=O)[O-])cc1 | inactive | 
COc1ccc(-c2c(-c3cc(OC)cc(OC)c3)n(C)c3ccc(-c4ccn[nH]4)cc23)cc1 |  | 2.71% [at 0.501 µM] (inactive)
Cc1ccc(C(=O)Nc2ccccc2F)cc1S(=O)(=O)N1CCOCC1 | inactive | 
CCN(Cc1ccccc1)S(=O)(=O)c1ccc2c(c1)CCCN2C(C)=O | inactive | 
Cc1nc2ccc(S(=O)(=O)NC(C(=O)NCc3ccccc3Cl)C(C)C)cc2s1 (configuration not stated) | inactive | 
COc1ccccc1N1CCN(CC(=O)NCCc2ccc(S(N)(=O)=O)cc2)CC1 | inactive | 
CSC1=N/C(=C\C=C\c2cccs2)C(=O)S1 | 7.94 µM (active) | 
COc1ccc(CNC(=O)c2cc3c(=O)[nH]c4ccc(C)cc4c3s2)c(OC)c1 | inactive | 
Cc1ccc(S(=O)(=O)NCC(=O)N(CC(=O)NCC2CCCO2)c2cccc(F)c2)cc1 (configuration not stated) | inactive | 
COc1ccc(C(=O)Nc2cccc(C(=O)OCc3cc(=O)n4c5c(sc4n3)CCCC5)c2)cc1 | inactive | 
O=C(NCc1ccco1)C1(c2ccc(Cl)cc2)CCCC1 | inactive | 
CCn1c(C(=O)Nc2cc(Cl)ccc2C)cc2sc(Cl)cc21 | inactive | 
CCOC(=O)c1cc2ccccc2n1CC(=O)c1ccccc1 | inactive | 
S=c1[nH]nc(Nc2ccccc2)s1 | 1.12 µM (active) | 
O=C(Nc1ccccc1)Nc1nc2ccccc2s1 | inactive | 
CCC(=O)/C=C1\Sc2ccccc2N1CC | 50.1 µM (active) | 
Cc1ccc(NC(=O)CN(C)C(=O)Cn2nnc(-c3ccccc3)n2)cc1 |  | 1.83% [at 102 µM] (inactive)

Structure (SMILES) | Potency | activity, negative = inhibition
Cc1nn(CC(=O)NC2CCCCC2)c(=O)c2cccn12 | inactive | 
O=C1C=CC(=O)N1c1ccc(N2CCCCC2)cc1 | 0.562 µM (active) | 
CC(C)(C)c1ccc(SCCc2ccncc2)cc1 | inactive | 
CC(=O)Nc1cccc(C(=O)Nc2nc(C)cs2)c1 | inactive | 
COc1ccc(NC(=O)CSc2nc(C)cs2)cc1 | inactive | 
N#Cc1c(Cl)nc(-c2cccnc2)nc1-c1ccccc1 |  | -10.7% [at 2.33 µM] (inactive)
CCCc1[nH]nc2c1C(c1ccc(OC(=O)c3ccco3)cc1)C(C#N)=C(N)O2 (configuration not stated) | inactive | 
CC1CCN(C(=O)COC(=O)CCC(=O)c2cccs2)CC1 | inactive | 
COc1ccc(N2CC(C(=O)N[C@@H](C)C(=O)N3CCCCC3)CC2=O)cc1 (some centres not stated) | inactive | 
CCOC(=O)/C=C/C(=O)OCC(=O)NC(c1ccccc1)c1ccccc1 | inactive | 
Cc1ccccc1N1CCN(C2CCCN(C(=O)c3cn4c(C)cccc4n3)C2)CC1 (configuration not stated) |  | 9.34% [at 0.501 µM] (inactive)
COc1ccc(OCc2cc(C(=O)N3CCCC3)no2)c2ccccc12 | 39.8 µM (active) | 
CC(=O)N1CCCc2cc(S(=O)(=O)Nc3ccc(Cl)cc3F)ccc21 | inactive | 
CSCCC(NC(=O)COc1ccccc1)C(=O)N(C)CC(=O)Nc1ccc(C)cc1 (configuration not stated) | inactive | 
CC(=O)NC(CC(=O)O)c1ccc(F)cc1 (configuration not stated) | inactive | 
O=S(=O)(NCCc1nnc2ccc(SCc3ccc(Cl)cc3Cl)nn12)c1ccccc1 | inactive | 
CCn1c(=O)cc(SCC(=O)NCc2ccc3c(c2)OCO3)c2ccccc21 | inactive | 
C=CCN1C(=NC(=O)COc2ccccc2)SC2CS(=O)(=O)CC21 (configuration not stated) | inactive | 
Cc1ccc(C(=O)NC(=S)NCCN2CCOCC2)cc1 | inactive | 
CN(C)S(=O)(=O)N1CCN(c2ccc([N+](=O)[O-])cc2)CC1 |  | -2.69% [at 102 µM] (inactive)
Cc1ccc(S(=O)(=O)c2nc(-c3cccs3)oc2NCc2cccnc2)cc1 | 25.1 µM (active) | 

Structure (SMILES) | Potency | activity, negative = inhibition
COCCCn1c(CCC(=O)O)ccc1-c1ccc(F)cc1 | 11.2 µM (active) | 
O=C(N/N=C\c1ccc(Br)cc1)c1ccc(Cn2cccn2)o1 | inactive | 
CCCNC(=O)c1ccc2c(c1)ncn2-c1ccc(C)cc1C | inactive | 
CCCn1c(=O)c2[nH]c(C3CCCC3)nc2n(CCC)c1=O | inactive | 
C=C1c2c(Cl)ccc(O)c2C(O)=C2C(=O)[C@]3(O)C(O)=C(C(N)=O)C(=O)[C@@H](N(C)C)[C@@H]3[C@@H](O)C12 (some centres not stated) | 7.94 µM (active) | 
OCCCNC(c1ccccc1)c1ccc(O)cc1 (configuration not stated) | 11.2 µM (active) | 
Cc1cc(-c2ccccc2)n2nc(-c3ccccc3)cc2n1 | inactive | 
CN1/C(=C\C(=O)c2oc3ccccc3c2N)C(C)(C)c2ccccc21 | inactive | 
CCN(CC)c1ccc2oc(=O)c(C)nc2c1 | 11.2 µM (active) | 
O=C(Nc1ccc(F)cc1F)N1CCCN(CCOc2ccccc2)CC1 |  | -4.35% [at 102 µM] (inactive)
Cc1ccccc1CS(=O)(=O)CC1Nc2ccc(C(=O)NCc3ccc(Cl)cc3)cc2NC1=O (configuration not stated) | 10 µM (active) | 
O=C1CC(c2ccccc2)=NN1c1ccc([N+](=O)[O-])cc1 | 39.8 µM (active) | 
Cc1cccc(N(C)C(=O)CS(=O)(=O)c2cccc3nsnc23)c1 | inactive | 
CCCSc1nc2c(c(=O)n(C)c(=O)n2C)n1Cc1ccc(C)cc1 | inactive | 
S=c1[nH]nc(-c2ccco2)n1/N=C/c1ccccc1 | 1.58 µM (active) | 
CCc1ccccc1NC(=O)CSc1nnc(-c2ccccc2)c(-c2ccccc2)n1 | inactive | 
Cc1csc(NC(=O)C2=COCCO2)n1 | inactive | 
COc1ccc(CNC(=O)c2cc(C(=O)C3CC3)c[nH]2)cc1 | inactive | 
CS(=O)(=O)c1ccc2nc(NC(=O)c3ccc(N4CCCC4=O)cc3)sc2c1 | inactive | 
CS(=O)(=O)N1CCc2cc(C(=O)Nc3ccccc3Br)ccc21 |  | -11.2% [at 102 µM] (inactive)
